The subject of assay [1] is XIP peptide (Xip251-270) binding. Kind of assay: XIP fragment 251-270 binding compounds – biochemical, small-molecule microarray, fluorescence 635/667 nm, 0.1 µg/mL protein, primary screen (AID 1182). Conditions: fluorescent protein binding, 635 nm, higher = more signal, called active from +8 up or from −8 down.
The subject of assay [2] is XIP peptide (Xip251-270). The assay can be described thus: compounds binding XIP fragment 251-270 – biochemical, small-molecule microarray, fluorescence 635/667 nm, 0.5 µg/mL protein, primary screen (AID 1183). Conditions: fluorescence 635 nm, higher = more signal.
Assay [3] in a line: blood-stage malaria parasite viability loss – strain 3D7, DAPI fluorescence, 100 nL, primary screen (AID 1184).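 Also: parasites grown inside human red blood cells in medium with human serum.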 Conditions: P. falciparum 3D7 growth, 3 d, higher = more signal.
For assay [4], the target named is Homeobox protein Hox-A13 (Mus musculus) (UniProt Q62424). Kind of assay: disruptors of Hoxa13 oligonucleotide interaction – biochemical, fluorescence polarization, labeled oligonucleotide, primary screen (AID 1185). Conditions: Hoxa13:DNA binding, 15 min, higher = more signal, called active from +8 up or from −8 down. (Polarisation of emitted light reports the rotation of a fluorescent probe.)

Assay [5] in a line: blockers of DNA damage checkpoint Chk1 activation – imaging, HeLa, hydroxyurea, phospho-Chk1 antibody, percent positive cells, primary screen (AID 1186). Conditions: hydroxyurea-induced phospho-Chk1 immunofluorescence imaging, higher = more signal.
The nature of assay [6]: blockers of DNA damage checkpoint Chk1 activation – imaging, HeLa, hydroxyurea, phospho-Chk1 nuclear intensity, primary screen (AID 1187). Conditions: hydroxyurea-induced phospho-Chk1 immunofluorescence imaging, higher = more signal.

The source made the active and inactive calls. Unless noted, no rule for the calls is given here.

Sequence of Homeobox protein Hox-A13 (Mus musculus) (Q62424 whole entry, looked up): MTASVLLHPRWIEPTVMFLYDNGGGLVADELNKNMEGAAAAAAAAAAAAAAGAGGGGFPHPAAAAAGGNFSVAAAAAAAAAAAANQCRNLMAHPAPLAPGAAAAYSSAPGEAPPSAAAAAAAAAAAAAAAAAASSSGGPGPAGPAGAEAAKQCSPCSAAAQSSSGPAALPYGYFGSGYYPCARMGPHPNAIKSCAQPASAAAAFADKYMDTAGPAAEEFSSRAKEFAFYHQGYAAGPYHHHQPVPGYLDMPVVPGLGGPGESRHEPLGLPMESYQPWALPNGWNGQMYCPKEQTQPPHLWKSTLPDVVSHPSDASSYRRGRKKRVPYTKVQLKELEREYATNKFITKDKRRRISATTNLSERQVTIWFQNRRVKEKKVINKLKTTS

With `C[C@]1(C(=O)NC2CC2)c2ccccc2C(=O)N(Cc2ccccc2)[C@H]1c1ccc(CO)cc1`, the results for the composite z-score in assay [1] and in assay [2] were -0.0942 (inactive) and -0.227, respectively. The z-score in assay [3] was -1.62; in assay [4] it was -1.31 (inactive); in assay [5], -0.483 (inactive); in assay [6], -0.567 (inactive).

As to `[N-]=[N+]=NCc1ccccc1C[C@@]1(C(=O)NCc2ccccc2)N=C(c2ccc(OCCCO)cc2)O[C@@H]1c1ccccc1N=[N+]=[N-]`, the composite z-score in assay [1] is 0.047 (inactive); in assay [2], 0.558. Also, the z-score is -2.37 in assay [3], 0.321 (inactive) in assay [4], -0.299 (inactive) in assay [5] and -0.147 (inactive) in assay [6].

As to `COCCOC(=O)N1C(=O)[C@@]2(c3cc(C#CCNC(N)=O)ccc31)[C@H](C(=O)N1CCc3cc(OC)c(OC)cc3C1)[C@H]1C(=O)O[C@H](c3ccccc3)[C@H](c3ccccc3)N1[C@@H]2c1ccccc1OCCO`, the figures for the composite z-score in assay [1] and in assay [2] were 1.53 (inactive) and 0.498, respectively. The z-score was -2.2 in assay [3], 0.577 (inactive) in assay [4], 0.0782 (inactive) in assay [5] and 0.147 (inactive) in assay [6].

For the compound `C=C(/C(=C/C[C@H](OC(=O)c1ccncc1)c1ccc(CO)o1)c1cc(C(=O)OC)ccc1OC)C(C)C`, the composite z-score in assay [1] is 0.0474 (inactive); in assay [2], 0.554. For the same compound, the z-score in assay [3] is -0.114; in assay [4], -5.26 (inactive); in assay [5] it was -0.291 (inactive); in assay [6], -0.218 (inactive).

As for `CC(CO)N1C(=O)[C@@H]2[C@H]3C(=O)OCC=C[C@H]3OC23C=CCN(CCN2CCOCC2)C(=O)[C@@H]13` (stereo partly specified), the composite z-score in assay [1] is -0.0198 (inactive); in assay [2], 0.154. The z-score is 0.177 in assay [3], -5.37 (inactive) in assay [4], -0.259 (inactive) in assay [5] and -0.252 (inactive) in assay [6].

As for `CN(C)C(=O)[C@@]1(Cc2ccccc2CN=[N+]=[N-])N=C(c2ccc(OCCCO)cc2)O[C@H]1c1ccccc1CN=[N+]=[N-]`, the composite z-score in assay [1] is 0.105 (inactive); in assay [2], 0.707. Besides, the z-score in assay [3] was -2.15; in assay [4] it was -2.04 (inactive); in assay [5] it was -0.0765 (inactive); in assay [6], 0.127 (inactive).

For the compound `CC1=C[C@@]2(CO)C(=O)[C@]3(CO3)[C@@H]1[C@H]1[C@]2(C)C=C(CO)C(=O)[C@]12CO2`, the composite z-score in assay [1] is 0.188 (inactive); in assay [2], 0.454. In addition, the z-score in assay [3] is -1.27; in assay [4], -4.58 (inactive); in assay [5] it was -0.441 (inactive); in assay [6], -0.35 (inactive).

On to `CCCCCCc1nc(-c2cc(C)c(OC)c(C)c2)c(C)c2c1[Si](C(C)C)(C(C)C)OC2`, for which the composite z-score is -0.31 (inactive) in assay [1] and -0.306 in assay [2]. The z-score was -2.23 in assay [3], -0.241 (inactive) in assay [4], 0.0933 (inactive) in assay [5] and 0.149 (inactive) in assay [6].

In the case of `COC(=O)C1=CC(CCCO)=CC(C2CC2)N(C)C=C1C(=O)OC` (stereo unspecified), the composite z-score in assay [1] was 0.473 (inactive); in assay [2] it was 0.16. Moreover, the z-score in assay [3] was 0.493; in assay [4], -6.16 (inactive); in assay [5] it was -0.68 (inactive); in assay [6], -1.04 (inactive).

For the compound `CN(C)C(=O)[C@@]1(CCS(=O)(=O)c2ccccc2)N=C(c2ccc(OCCCO)cc2)O[C@H]1c1ccccc1`, the composite z-score was 0.77 (inactive) in assay [1] and 0.704 in assay [2]. In addition, the z-score was -1.48 in assay [3], -6.87 (inactive) in assay [4], -0.13 (inactive) in assay [5] and -0.0208 (inactive) in assay [6].

In the case of `CO[C@]12C=C(Br)[C@@H](C[C@@H]1c1cccc(C)c1)[C@@]1(CO1)C2=O`, the composite z-score was 0.177 (inactive) in assay [1] and 0.179 in assay [2]. Besides, the z-score in assay [3] was 0.267; in assay [4], -1.7 (inactive); in assay [5] it was -0.545 (inactive); in assay [6] it was -0.28 (inactive).

Take `Cc1ccc(S[C@]2(C(=O)O)CC(=O)N(C3Cc4ccccc4C3)[C@@H]2c2ccc(CO)cc2)cc1`: the values for the composite z-score in assay [1] and in assay [2] were 1.36 (inactive) and -0.669, respectively. Moreover, the z-score in assay [3] was 1.58; in assay [4] it was -3.97 (inactive); in assay [5] it was 0.172 (inactive); in assay [6], 0.129 (inactive).

`COCCOC(=O)N1C(=O)[C@@]2(c3cc(C#CC4(O)CCCCCC4)ccc31)[C@H](c1ccc(O)cc1)N1[C@H](c3ccccc3)[C@H](c3ccccc3)OC(=O)[C@H]1[C@@H]2C(=O)NC[C@H](O)c1ccccc1`: the values for the composite z-score in assay [1] and in assay [2] were 1.71 (inactive) and 0.681, respectively. Besides, the z-score in assay [3] is -0.0194; in assay [4] it was -2.78 (inactive); in assay [5], -0.145 (inactive); in assay [6], -0.154 (inactive).

For `N#Cc1ccc(NN2C(C(O)c3ccc(F)cc3)C=CC3C(=O)N(c4ccccc4)C(=O)C32)cc1` (stereo unspecified), the composite z-score in assay [1] is 0.536 (inactive); in assay [2], 0.634. Besides, the z-score in assay [3] is -0.573; in assay [4], -0.0009 (inactive); in assay [5], -0.0909 (inactive); in assay [6], -0.0009 (inactive).

Turning to `COCCCNC(=O)[C@@]1(Sc2ccc(C)cc2)CC(=O)N(C2CCCCC2)[C@@H]1c1ccc(CO)cc1`, the figures for the composite z-score in assay [1] and in assay [2] were -0.0795 (inactive) and 0.421, respectively. Also, the z-score in assay [3] was -0.715; in assay [4] it was -3.21 (inactive); in assay [5] it was 0.317 (inactive); in assay [6], 0.592 (inactive).

As to `C=CC1c2cc(O)c(OC)cc2CCN1Cc1cc2c(cc1Br)OCO2` (stereo unspecified), the composite z-score in assay [1] was 1.31 (inactive); in assay [2], 0.962. Also, the z-score in assay [3] was -2.14; in assay [4], -5.73 (inactive); in assay [5] it was -0.103 (inactive); in assay [6], -0.0965 (inactive).

As to `CCOC(=O)C1=CC[C@@H](c2ccc(OCc3ccccc3)c(OC)c2)N(S(=O)(=O)c2ccc(C)cc2)[C@H]1c1ccc(SC)cc1`, the composite z-score in assay [1] is 0.56 (inactive); in assay [2], 0.569. Further, the z-score in assay [3] was -2.05; in assay [4], 1.81 (inactive); in assay [5], -0.387 (inactive); in assay [6], -0.768 (inactive).

Take `NCCCCCNC(=O)[C@@H]1C[C@@H]2C(=O)NCC(=O)N2[C@@H]1c1cccc(OCCO)c1`: the composite z-score is 0.318 (inactive) in assay [1] and 0.782 in assay [2]. The z-score in assay [3] was -1.28; in assay [4], -1.43 (inactive); in assay [5], 0.518 (inactive); in assay [6], 0.503 (inactive).

For `C=CCOC(=O)[C@H]1[C@@H]2C(=O)O[C@@H](c3ccccc3)[C@@H](c3ccccc3)N2[C@@H](c2ccc(OCCOC(=O)[C@H]3C[C@H]4C(=O)N[C@@H](CCCCNC(C)=O)C(=O)N4[C@H]3c3ccc(O)cc3)cc2)[C@]12C(=O)Nc1ccccc12`, the results for the composite z-score in assay [1] and in assay [2] were 2.69 (inactive) and 0.685, respectively. Further, the z-score in assay [3] is -1.72; in assay [4], -1.06 (inactive); in assay [5], 0.203 (inactive); in assay [6], 0.261 (inactive).

Regarding `COC(=O)c1c2oc(c1C(=O)OC)C(=O)N(C)Cc1cn(nn1)C[C@H](Cc1ccccc1)NC(=O)N[C@H](CO)CC2`, the values for the composite z-score in assay [1] and in assay [2] were 0.15 (inactive) and -0.374, respectively. The z-score in assay [3] was -0.38; in assay [4], -1.66 (inactive); in assay [5], 0.453 (inactive); in assay [6], 0.723 (inactive).

As for `NC(=O)NCC#Cc1ccc2c(c1)[C@]1(C(=O)N2)[C@H](C(=O)O)[C@H]2C(=O)O[C@H](c3ccccc3)[C@H](c3ccccc3)N2[C@@H]1c1ccc(OCCO)cc1`, the composite z-score in assay [1] was -0.316 (inactive); in assay [2] it was 0.419. Also, the z-score in assay [3] was -0.46; in assay [4], -6.34 (inactive); in assay [5] it was 0.242 (inactive); in assay [6], 0.615 (inactive).

On to `CCOC(=O)C1=CC[C@@H](c2cccc(Cl)c2)N(S(=O)(=O)c2ccc(C)cc2)C1`, for which the results for the composite z-score in assay [1] and in assay [2] were 1.46 (inactive) and 0.662, respectively. Moreover, the z-score in assay [3] was -0.639; in assay [4] it was -1.21 (inactive); in assay [5], -0.566 (inactive); in assay [6], -0.272 (inactive).

Consider `CC1CC/C=C\[C@H]2OC34C=CCN(c5ccc(Cl)cc5)C(=O)[C@H]3N(CCCCCO)C(=O)[C@]4(C)C2C(=O)O1` (stereo partly specified), for which the values for the composite z-score in assay [1] and in assay [2] were -0.546 (inactive) and -0.613, respectively. The z-score is -0.396 in assay [3], -4.96 (inactive) in assay [4], 1 (inactive) in assay [5] and 0.917 (inactive) in assay [6].

As to `CCOC(=O)C[C@H]1[C@H](OC(=O)c2cc3ccccc3oc2=O)[C@@H](NC(=O)c2ccc(-c3ccccc3)cc2)c2cc(OCCCO)ccc2N1C(=O)c1ccc2ccccc2n1`, the results for the composite z-score in assay [1] and in assay [2] were 0.155 (inactive) and 0.339, respectively. Moreover, the z-score in assay [3] was -0.949; in assay [4] it was -2.27 (inactive); in assay [5] it was -0.359 (inactive); in assay [6] it was -0.583 (inactive).

As to `O=C1N(Cc2ccccc2)Cc2ccccc2[C@@H]2OC(c3ccc(OCCCO)cc3)=N[C@]12CCS(=O)(=O)c1ccccc1`, the composite z-score in assay [1] was 0.0667 (inactive); in assay [2], 0.736. Moreover, the z-score was -2.17 in assay [3], 0.722 (inactive) in assay [4], -0.0608 (inactive) in assay [5] and 0.268 (inactive) in assay [6].

With `C=CCC(OC(C)=O)[C@@H]1[C@@H](N(Cc2ccc(-c3cccc(C(F)(F)F)c3)o2)C(=O)c2ccc(C)cc2)c2cc(OCCCO)ccc2N1C(=O)c1ccc2ccccc2c1` (stereo partly specified), the composite z-score was 0.579 (inactive) in assay [1] and 0.0901 in assay [2]. Besides, the z-score in assay [3] was -2.6; in assay [4] it was -0.683 (inactive); in assay [5], -0.793 (inactive); in assay [6], -0.595 (inactive).

The values above are taken from PubChem BioAssay.
